Test results: PubChem BioAssay AID1159580 (chemical genetic matrix, 2015)
In all, about 5,500 compounds went through this assay and about 2,000 (36%) were called active. Another 18% or so got no clear call; they are omitted. Cut-off read from the data, not from the text of the source: active = normalized growth mostly below about 0.91 (no sharp cut-off); inconclusive = no clear call, values can overlap the other calls; inactive = mostly above about 0.92. This is one part of the list.

Test: chemical genetic growth profiling, strain panel (AID 1159580);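 note: tested at 20 µM; growth read once vehicle control cultures reached saturation at 30 °C; 1 = growth at the plate median or of vehicle wells; lower values mean less growth of the strain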
Details: growth OD

Measured: normalized growth

CCCN(CCC)c1c([N+](=O)[O-])cc(C(F)(F)F)cc1[N+](=O)[O-]
inactive: S. cerevisiae deletion strains, locus YJR075W, strain HOC1, hits give low values 0.994 | S. cerevisiae deletion strains, locus YKL009W, strain mrt4, hits give low values 1.03 | S. cerevisiae deletion strains, locus YKL068W, hits give low values 1.01 | S. cerevisiae deletion strains, locus YKL085W, strain MDH1 (second series), hits give low values 1 | S. cerevisiae deletion strains, locus YKL085W, strain MDH1, hits give low values 1 | S. cerevisiae deletion strains, locus YKL160W, strain elf1, hits give low values 1 | S. cerevisiae deletion strains, locus YKL190W, strain CNB1, hits give low values 1.01 | S. cerevisiae deletion strains, locus YKR001C, strain vps1, hits give low values 1.03 | S. cerevisiae deletion strains, locus YKR026C, strain gcn3, hits give low values 0.97 | S. cerevisiae deletion strains, locus YKR091W, strain srl3, hits give low values 0.999 | S. cerevisiae deletion strains, locus YLL001W, strain dnm1, hits give low values 0.999 | S. cerevisiae deletion strains, locus YLL026W, hits give low values 0.999 | S. cerevisiae deletion strains, locus YLL041C, strain sdh2, hits give low values 1 | S. cerevisiae deletion strains, locus YLR027C, strain aat2, hits give low values 1.01 | S. cerevisiae deletion strains, locus YLR039C, strain RIC1, hits give low values 0.99 | S. cerevisiae deletion strains, locus YLR058C, strain SHM2, hits give low values 1 | S. cerevisiae deletion strains, locus YLR102C, strain apc9, hits give low values 1.01 | S. cerevisiae deletion strains, locus YLR113W, strain HOG1, hits give low values 1.02 | S. cerevisiae deletion strains, locus YLR221C, strain rsa3, hits give low values 1 | S. cerevisiae deletion strains, locus YLR258W, strain gsy2, hits give low values 0.984 | S. cerevisiae deletion strains, locus YLR262C, strain YPT6 (second series), hits give low values 0.989 | S. cerevisiae deletion strains, locus YLR262C, strain YPT6, hits give low values 1.04 | S. cerevisiae deletion strains, locus YLR268W, strain sec22, hits give low values 1.02 | S. cerevisiae deletion strains, locus YLR320W, strain mms22, hits give low values 1.01 | S. cerevisiae deletion strains, locus YLR330W, strain CHS5, hits give low values 1.02 | S. cerevisiae deletion strains, locus YLR342W, strain FKS1 (second series), hits give low values 1.04 | S. cerevisiae deletion strains, locus YLR342W, strain FKS1, hits give low values 1.04 | S. cerevisiae deletion strains, locus YLR357W, strain rsc2, hits give low values 1.13 | S. cerevisiae deletion strains, locus YLR370C, strain arc18, hits give low values 1 | S. cerevisiae deletion strains, locus YLR371W, strain rom2, hits give low values 1.02 | S. cerevisiae deletion strains, locus YLR384C, strain iki3, hits give low values 1.02 | S. cerevisiae deletion strains, locus YLR418C, strain cdc73, hits give low values 1 | S. cerevisiae deletion strains, locus YML016C, strain PPZ1, hits give low values 0.982 | S. cerevisiae deletion strains, locus YML032C, strain rad52, hits give low values 1.02 | S. cerevisiae deletion strains, locus YML120C, strain ndi1, hits give low values 0.985 | S. cerevisiae deletion strains, locus YML124C, strain tub3, hits give low values 1.02 | S. cerevisiae deletion strains, locus YMR058W, strain fet3, hits give low values 0.989 | S. cerevisiae deletion strains, locus YMR078C, strain ctf18, hits give low values 1.02 | S. cerevisiae deletion strains, locus YMR125W, strain sto1, hits give low values 1.01 | S. cerevisiae deletion strains, locus YMR129W, hits give low values 1.01 | S. cerevisiae deletion strains, locus YMR205C, strain PFK2, hits give low values 0.977 | S. cerevisiae deletion strains, locus YMR223W, strain ubp8, hits give low values 1.01 | S. cerevisiae deletion strains, locus YMR231W, strain pep5, hits give low values 1.01 | S. cerevisiae deletion strains, locus YMR263W, strain SAP30, hits give low values 0.984 | S. cerevisiae deletion strains, locus YMR307W, strain GAS1, hits give low values 0.973 | S. cerevisiae deletion strains, locus YNL067W, strain RPL9B, hits give low values 1.01 | S. cerevisiae deletion strains, locus YNL071W, strain lat1, hits give low values 1 | S. cerevisiae deletion strains, locus YNL128W, strain TEP1, hits give low values 1 | S. cerevisiae deletion strains, locus YNL153C, strain GIM3, hits give low values 0.995 | S. cerevisiae deletion strains, locus YNL183C, strain NPR1, hits give low values 0.915 | S. cerevisiae deletion strains, locus YNL209W, strain ssb2, hits give low values 1.02 | S. cerevisiae deletion strains, locus YNL233W, strain BNI4, hits give low values 0.981 | S. cerevisiae deletion strains, locus YNL248C, strain rpa49, hits give low values 1.04 | S. cerevisiae deletion strains, locus YNL250W, strain rad50, hits give low values 1.01 | S. cerevisiae deletion strains, locus YNL271C, strain bni1, hits give low values 1.01 | S. cerevisiae deletion strains, locus YNL298W, strain CLA4, hits give low values 1.02 | S. cerevisiae deletion strains, locus YNL307C, strain MCK1, hits give low values 1.01 | S. cerevisiae deletion strains, locus YNL322C, strain KRE1 (second series), hits give low values 1 | S. cerevisiae deletion strains, locus YNL322C, strain KRE1, hits give low values 1 | S. cerevisiae deletion strains, locus YNR049C, strain mso1, hits give low values 1.02 | S. cerevisiae deletion strains, locus YNR052C, strain pop2, hits give low values 1.02 | S. cerevisiae deletion strains, locus YOL006C, strain TOP1, hits give low values 1.01 | S. cerevisiae deletion strains, locus YOL012C, strain htz1 0.879 | S. cerevisiae deletion strains, locus YOL147C, strain pex11, hits give low values 1.01 | S. cerevisiae deletion strains, locus YOR001W, strain rrp6, hits give low values 1.01 | S. cerevisiae deletion strains, locus YOR061W, strain CKA2, hits give low values 1 | S. cerevisiae deletion strains, locus YOR069W, strain VPS5, hits give low values 0.998 | S. cerevisiae deletion strains, locus YOR070C, strain gyp1, hits give low values 0.993 | S. cerevisiae deletion strains, locus YOR080W, strain dia2, hits give low values 1.01 | S. cerevisiae deletion strains, locus YOR083W, strain WHI5, hits give low values 1.01 | S. cerevisiae deletion strains, locus YOR106W, strain vam3, hits give low values 1.02 | S. cerevisiae deletion strains, locus YOR136W, strain idh2, hits give low values 1.02 | S. cerevisiae deletion strains, locus YOR144C, strain elg1, hits give low values 1.02 | S. cerevisiae deletion strains, locus YOR184W, strain ser1, hits give low values 1.02 | S. cerevisiae deletion strains, locus YOR231W, strain MKK1, hits give low values 0.986 | S. cerevisiae deletion strains, locus YOR265W, strain rbl2, hits give low values 1.01 | S. cerevisiae deletion strains, locus YOR270C, strain vph1, hits give low values 0.993 | S. cerevisiae deletion strains, locus YOR290C, strain snf2, hits give low values 0.987 | S. cerevisiae deletion strains, locus YOR316C, strain cot1, hits give low values 1.01 | S. cerevisiae deletion strains, locus YPL051W, strain arl3, hits give low values 1.01 | S. cerevisiae deletion strains, locus YPL055C, strain LGE1, hits give low values 1.06 | S. cerevisiae deletion strains, locus YPL078C, strain atp4, hits give low values 0.968 | S. cerevisiae deletion strains, locus YPL106C, strain sse1, hits give low values 1.05 | S. cerevisiae deletion strains, locus YPL240C, strain hsp82, hits give low values 0.988 | S. cerevisiae deletion strains, locus YPL241C, strain CIN2, hits give low values 1.01 | S. cerevisiae deletion strains, locus YPL256C, strain CLN2, hits give low values 0.961 | S. cerevisiae deletion strains, locus YPR119W, strain clb2, hits give low values 1.01 | S. cerevisiae deletion strains, locus YPR141C, strain kar3, hits give low values 1 | S. cerevisiae deletion strains, locus YPR163C, strain tif3, hits give low values 1.02 | S. cerevisiae deletion strains, locus YPR167C, strain met16, hits give low values 1.01 | S. cerevisiae deletion strains, strain wtn01, hits give low values 1.02 | S. cerevisiae strains, strain wild type, hits give low values 1.01
